Screening data (PubChem BioAssay)
In the library only some 0.8% were active in any assay of this set; here they are far more common.
FXIIa mix inh = inhibitors of human coagulation factor XIIa, pooled mixtures; P00748; purified FXIIa, fluorogenic substrate; inhibition, % at 5 µM; hit rate 0.2% among 62,000; AID 684;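 further: 0% = enzyme without compound and 100% = no enzyme blank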
Calb biofilm kill = kills Candida albicans biofilms; hit rate 0.14% among 85,000; C. albicans biofilm + clotrimazole, Alamar Blue; inhibition, % at 6 µM; AID 834;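 active means inhibition above 20%; inactive means inhibition below 20%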;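 further: preformed 24 hr biofilms exposed to compound for 48 hr; 0% = biofilm without compound and 100% = blank killed by clotrimazole plus chlorhexidine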
BAP1 inh = inhibitors of human BAP1 deubiquitinase | Q92560 | recombinant BAP1, Ub-AMC hydrolysis fluorescence kinetic; hits give low values | activity remaining (% of control), % at 20 µM | hit rate 0.48% among 72,000;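 active means activity remaining at or below 50% of control, provided the compound also passes the data quality filters; inactive means the rest, including low values that fail the filters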;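 further: 100% = DMSO wells rate and 0% = substrate alone blank rate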
FXIa mix inh = blocks human factor XIa in pooled compound mixtures; hit rate 0.19% among 62,000; inhibition, % at 5 µM; purified FXIa, fluorogenic substrate;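 further: each value is inhibition by a whole ten-compound pool holding the compound; 0% = enzyme with no mixture and 100% = wells lacking enzyme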
CatG inh = inhibitors of human cathepsin G; hit rate 0.2% among 62,000; inhibition, % at 5 µM (by protocol); purified enzyme, AMC-tetrapeptide fluorescence, pooled mixtures; P08311;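 active means inhibition above 20% in each of the two mixture wells holding the compound; inactive means inhibition of 20% or less in either well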;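 further: 0% = enzyme control without mixture and 100% = blank lacking enzyme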
Target sequence (P08311 21-244 limits assumed): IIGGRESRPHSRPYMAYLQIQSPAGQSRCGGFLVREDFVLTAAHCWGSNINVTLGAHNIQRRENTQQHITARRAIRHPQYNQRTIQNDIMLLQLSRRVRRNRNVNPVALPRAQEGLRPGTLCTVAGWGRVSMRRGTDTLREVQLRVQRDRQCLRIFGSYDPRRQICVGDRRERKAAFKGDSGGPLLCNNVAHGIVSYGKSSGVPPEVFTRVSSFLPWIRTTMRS
C1s inh = human complement C1s inhibition; P09871; purified C1s, fluorogenic AMC substrate, pooled mixtures; mean inhibition % of two 10-compound mixtures (hits give high values), % at 5 µM (by protocol); hit rate 0.16% among 62,000; AID 538;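 active means inhibition above 20% in each of the two 10-compound mixture wells holding the compound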;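 further: 0% = enzyme wells lacking compound mixture and 100% = no-enzyme blank wells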
* marks the source's active call; other numbers are inactive results; / = no result given. Unless noted, no stated cut-off is given here; in the data, active means inhibition above about 20% (passing the limit was not always enough); inactive means the rest.

SMILES	FXIIa mix inh	Calb biofilm kill	BAP1 inh	FXIa mix inh	CatG inh	C1s inh
CCS(=O)(=O)N1CCC(C(=O)NCCc2ccc(OC)c(OC)c2)CC1	12.0	8.2	100.9	-0.6	4.2	4.0
O=C(NCc1ccccc1)NC1CCCCC1	-8.9	9.0	80.9	2.0	-1.3	-1.9
C/C(=N\O)C(=O)NCCCn1ccnc1	-4.2	3.7	93.7	14.5	1.0	-70.5
COc1ccccc1N=Cc1nc(-c2ccccc2)oc1OC(C)=O	5.6	-1.3	126.6	50.1*	26.4*	8.5
CCCNC(=O)CSc1nnc(-c2ccco2)n1C	-17.6	-1.9	93.2	-1.1	-6.5	-92.3
Cc1nc(N)nc(-c2ccccc2O)n1	/	6.7	/	/	/	/
CCOC(=O)N1CCC(NC(=O)C2CCN(c3ccc(N4CCOCC4)nn3)CC2)CC1	0.8	1.5	/	-1.5	-3.8	-22.5
COc1ccc(S(=O)(=O)N2CCC(C(N)=O)CC2)cc1	-12.1	6.5	109.6	30.8*	47.9	-8.5
CC(=O)Nc1cc(OC(=O)c2ccco2)cc(OC(=O)c2ccco2)c1	8.7	2.0	/	25.0*	-3.7	10.9
CCCCCCCC/C=C\CCCCCCCC(=O)NCCc1ccc(O)c(O)c1	/	/	48.0*	/	/	/
CC(=O)Nc1nnc(-c2ccc3c(c2)CCCC3)o1	-11.8	14.2	89.8	11.5	-0.7	-1.3
CCN(Cc1ccccc1)Cc1c(C)[nH]c2c(C)c(C)ccc2c1=O	/	0.4	/	/	/	/
O=C(c1csc2c1CCCC2)n1cccn1	10.7	/	/	45.2*	47.9*	52.3*
CN1CCN(/C=N/C2=C(C#N)C(c3ccccc3)C3=C(CC(C)(C)CC3=O)O2)CC1 (configuration not stated)	/	6.5	/	/	/	/
COc1ccc(NC(=O)C2CCN(S(=O)(=O)c3ccc(OC)c(OC)c3)CC2)cc1	/	0.7	/	/	/	/
Cc1ccc2c(c1)N(C(=O)c1ccco1)C(C)(C)c1ssc(=S)c1-2	/	64.0*	/	/	/	/
CS(=O)(=O)N(CC(=O)Nc1ccc2c(c1)OCCO2)Cc1ccccc1	3.6	2.1	108.2	4.7	7.1	2.3
COc1ccc(-n2c(Cc3cccn3C)nnc2SCC(=O)NC2CCCCC2)cc1	1.2	63.6*	95.7	6.1	-2.3	-0.3
Nc1nc2nc(-c3ccccc3)cc(=O)n2[nH]1	/	4.5	/	/	/	/
COc1ccc(-c2nc3cc(C)ccc3o2)cc1N=Cc1cccc([N+](=O)[O-])c1O	/	/	102.8	/	/	/
CCn1c(SCC(=O)N2CCOCC2)nnc1-c1cccs1	-4.4	7.7	94.3	20.9*	2.0	-0.9
Cc1c(C(=O)Nc2ccncc2)sc2nc(-c3ccc(F)cc3)cn12	2.0	32.1*	75.1	6.2	12.9	13.1
O=C(NCc1ccccc1)c1ccc(C(=O)N(C2CCCCC2)C2CCCCC2)cc1	/	75.7*	/	/	/	/
O=C(Nc1ccc2c(c1)OCO2)c1ccc(S(=O)(=O)NCC2CCCO2)cc1 (configuration not stated)	2.1	3.4	108.4	-4.8	10.0	-0.3
CCOC(=O)N1CCN(C(=O)c2ccc3c(=O)n(Cc4ccccc4)c(=S)[nH]c3c2)CC1	-3.6	7.4	113.5	57.2*	-1.7	-5.4
SMILES	FXIIa mix inh	Calb biofilm kill	BAP1 inh	FXIa mix inh	CatG inh	C1s inh
CCn1c(SCC(=O)N2CCCc3ccccc32)nnc1-c1cccs1	-17.0	-1.6	89.4	8.5	2.6	0.1
O=c1cc(-c2ccccc2)nc2nc(-c3ccccc3)[nH]n12	11.2	/	105.6	5.8	9.7	44.2*
CCCCNC(=O)c1ccccc1NS(=O)(=O)c1ccc2c(c1)OCCO2	6.1	1.6	92.4	-6.0	12.2	-0.6
Nc1cc(N)nc(SCCOc2ccccc2F)n1	2.0	9.1	86.5	77.3*	14.2	30.2
Cc1sc(NC(=O)c2ccccc2)nc1-c1ccc(-c2ccccc2)cc1	/	/	63.6	/	/	/
Cc1onc(-c2c(F)cccc2Cl)c1C(=O)N1CCCc2ccccc21	/	2.4	101.5	/	/	/
Cc1ccc(NC(=O)c2ccc(S(=O)(=O)NCC3CCCO3)cc2)cc1 (configuration not stated)	22.0*	2.3	93.3	-1.5	-8.5	-25.8
CC(=O)Nc1cccc(NC(=O)Nc2ccc(C(C)=O)cc2)c1	24.0	5.7	70.0	25.3*	25.3	-5.5
CCC(=O)Nc1nc(C)cc(SCC(=O)OC)n1	-0.8	10.2	96.3	20.7*	9.0	17.4
O=C1Nc2ccc(I)cc2/C1=C/c1cc(Br)c(O)c(Br)c1	/	/	49.4*	/	/	/
Cc1cc(C(=O)CSc2nnc(-c3ccc(F)cc3)o2)c(C)n1CC1CCCO1 (configuration not stated)	/	6.5	/	/	/	/
